We go through 37 molecules from PubChem BioAssay (Tox21).

Assay [1] in a line: qHTS assay to identify small molecule antagonists of the peroxisome proliferator-activated receptor delta (PPARd) signaling pathway - cell viability counter screen (AID 743213). Note: nearly all actives have a fitted effect of over 50% in size. Note: potency is the fitted concentration of half-maximal effect. In outline:
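HEK293H cells with the PPARd UAS-bla reporter, co-treated 17 h at 37 C with compounds and L165041 (300 nM final), were lysed with CellTiter-Glo. Luminescence indicated viable cell content.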

A short description of assay [2]: qHTS assay to identify small molecule agonists of the farnesoid-X-receptor (FXR) signaling pathway - cell viability counter screen (AID 743218). Note: nearly all actives have a fitted effect of over 45% in size. Note: potency is the fitted concentration of half-maximal effect. In outline: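 FXR-UAS-bla HEK 293T cells, plated 5 h at 37 C, were exposed to compounds for 16 h at 37 C. CellTiter-Glo was then added to the same wells as the bla readout; luminescence read after 30 min at room temperature.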
On the technique in general: Quantitative high-throughput screening tests each substance at several concentrations.

Assay [3] has as its target Vitamin D3 receptor (Homo sapiens) (UniProt P11473). The assay can be described thus: qHTS assay to identify small molecule agonists of the vitamin D receptor (VDR) signaling pathway (AID 743222; calls by dose curve). In outline: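 VDR-bla cells were plated 4 h at 37C/5% CO2, then exposed to compounds in DMSO for 16 h. After LiveBLAzer B/G FRET substrate addition and 2 h at room temperature, beta-lactamase reporter fluorescence was read.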

For assay [4] the target is unchanged. The assay can be described thus: qHTS assay to identify small molecule antagonists of the vitamin D receptor (VDR) signaling pathway (AID 743223; active = well fitted inhibition curve with a large enough effect in the signal ratio in the repeat runs, not every such curve was filed as active; the % refers to the signal ratio). A digest of the protocol:
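Agonist 1alpha,25-dihydroxyvitamin D3 (3 nM in well) was added with each compound to VDR-bla cells preincubated 4 h. Cells stood 16 h at 37C, then FRET substrate 2 h at room temperature; fluorescence intensity recorded.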

A short description of assay [5]: qHTS assay to identify small molecule agonists of the vitamin D receptor (VDR) signaling pathway - cell viability counter screen (AID 743224). Note: nearly all actives have a fitted effect of over 50% in size. Note: potency is the fitted concentration of half-maximal effect. A digest of the protocol: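 VDR-bla cells were preincubated 4 h at 37C/5% CO2, then exposed to compounds for 16 h. After the 2 h room-temperature bla FRET read, CellTiter-Glo was added to the same wells and luminescence read after 30 min.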

The nature of assay [6]: qHTS assay to identify small molecule antagonists of the farnesoid-X-receptor (FXR) signaling pathway - cell viability counter screen (AID 743221; active = well fitted cell-killing curve with a large enough effect in the repeat runs, not every such curve was filed as active; note: nearly all actives have a fitted effect of over 50% in size; note: potency is the fitted concentration of half-maximal effect). In outline:
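In GeneBLAzer FXR-UAS-bla HEK 293T cells stimulated with 50 uM chenodeoxycholic acid (final), compounds acted for 16 h at 37 C. Viability was assessed afterwards by CellTiter-Glo luminescence.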

The target of assay [7] is Bile acid receptor (Homo sapiens) (UniProt Q96RI1). Kind of assay: qHTS assay to identify small molecule agonists of the farnesoid-X-receptor (FXR) signaling pathway (AID 743220; active = well fitted activation curve with a large enough effect in the signal ratio in the repeat runs, not every such curve was filed as active; the % refers to the signal ratio). A digest of the protocol:
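Beta-lactamase reporter under UAS control in GeneBLAzer FXR HEK 293T cells (5000/well) measured with LiveBLAzer FRET substrate after 2 h at room temperature. Compound exposure lasted 16 h at 37C.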

Assay [8] has the same target. The assay can be described thus: qHTS assay to identify small molecule antagonists of the farnesoid-X-receptor (FXR) signaling pathway (AID 743217; active = well fitted inhibition curve with a large enough effect in the signal ratio in the repeat runs, not every such curve was filed as active; the % refers to the signal ratio). In outline:
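FXR-UAS-bla HEK 293T cells pre-incubated 5 h at 37 °C, then exposed to compounds with chenodeoxycholic acid (50 uM final) for 16 h at 37 °C. Beta-lactamase reporter read by LiveBLAzer B/G FRET substrate fluorescence after 2 h at room temperature.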

The target in assay [9] is Peroxisome proliferator-activated receptor delta (Homo sapiens) (UniProt Q03181). The assay can be described thus: qHTS assay to identify small molecule antagonists of the peroxisome proliferator-activated receptor delta (PPARd) signaling pathway (AID 743215; active = well fitted inhibition curve with a large enough effect in the signal ratio in the repeat runs, not every such curve was filed as active; the % refers to the signal ratio;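 note: cells stimulated with agonist L165041 at 300 nM final during compound exposure; series mostly up to about 62 µM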). In outline: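 PPARd UAS-bla HEK293H cells were pre-incubated 5 h at 37 C, then given test compounds in DMSO plus agonist L165041 (300 nM final). After 17 h at 37 C, beta-lactamase FRET substrate was added; fluorescence read after 2 h at room temperature.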
Sequence of Peroxisome proliferator-activated receptor delta (Homo sapiens) (Q03181 whole entry, looked up): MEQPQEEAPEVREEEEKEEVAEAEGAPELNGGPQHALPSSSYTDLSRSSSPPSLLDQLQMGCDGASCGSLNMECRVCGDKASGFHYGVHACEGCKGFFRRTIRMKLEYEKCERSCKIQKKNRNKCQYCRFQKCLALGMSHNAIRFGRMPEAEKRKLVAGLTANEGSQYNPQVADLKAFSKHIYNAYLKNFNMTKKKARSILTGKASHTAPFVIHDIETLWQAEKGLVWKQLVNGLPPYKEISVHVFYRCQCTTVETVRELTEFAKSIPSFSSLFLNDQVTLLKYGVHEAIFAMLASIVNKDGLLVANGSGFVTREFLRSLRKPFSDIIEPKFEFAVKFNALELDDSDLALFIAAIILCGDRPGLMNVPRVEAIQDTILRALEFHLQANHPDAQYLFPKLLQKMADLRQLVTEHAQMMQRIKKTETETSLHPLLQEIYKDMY

Structures are written as SMILES. “And” between values parts separate entries of the source, which are not always exact repeats. Identical values can stand only once. Inconclusive results are not listed. A structure can be active in one record and inactive in another. The source made the active and inactive calls. Unless noted, calls come from the whole dose curve; as a rule, active = well fitted curve in the direction sought with a large enough effect in the repeat runs; inconclusive = weak or mixed curves; inactive = no such curve, though single readings can be large; an effect the other way counts as inactive or inconclusive.

Sequence of Vitamin D3 receptor (Homo sapiens) (P11473 whole entry, looked up): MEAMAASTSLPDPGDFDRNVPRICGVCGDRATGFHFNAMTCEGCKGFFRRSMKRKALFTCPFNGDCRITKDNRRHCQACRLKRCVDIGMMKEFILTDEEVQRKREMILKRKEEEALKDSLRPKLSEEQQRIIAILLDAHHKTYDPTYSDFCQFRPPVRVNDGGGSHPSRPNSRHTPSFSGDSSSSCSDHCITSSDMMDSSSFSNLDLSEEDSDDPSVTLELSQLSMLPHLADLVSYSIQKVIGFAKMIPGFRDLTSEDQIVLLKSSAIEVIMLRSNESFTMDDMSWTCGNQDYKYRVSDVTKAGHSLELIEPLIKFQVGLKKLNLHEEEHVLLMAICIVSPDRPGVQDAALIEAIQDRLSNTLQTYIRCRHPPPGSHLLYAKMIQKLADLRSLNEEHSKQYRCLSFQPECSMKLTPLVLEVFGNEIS
Sequence of Bile acid receptor (Homo sapiens) (Q96RI1 whole entry, looked up): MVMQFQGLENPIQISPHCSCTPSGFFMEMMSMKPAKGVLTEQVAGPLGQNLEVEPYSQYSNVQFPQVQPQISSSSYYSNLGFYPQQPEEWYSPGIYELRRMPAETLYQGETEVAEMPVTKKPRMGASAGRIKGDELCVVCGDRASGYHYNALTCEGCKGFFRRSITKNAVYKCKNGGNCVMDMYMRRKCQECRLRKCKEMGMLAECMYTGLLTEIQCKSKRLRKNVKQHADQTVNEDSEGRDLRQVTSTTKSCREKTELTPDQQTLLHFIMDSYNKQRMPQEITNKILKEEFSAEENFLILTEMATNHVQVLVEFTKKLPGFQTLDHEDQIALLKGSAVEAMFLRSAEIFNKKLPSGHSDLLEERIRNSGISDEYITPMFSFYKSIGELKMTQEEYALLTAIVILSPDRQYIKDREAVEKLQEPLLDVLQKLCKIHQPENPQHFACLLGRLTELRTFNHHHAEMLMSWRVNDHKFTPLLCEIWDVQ

For `C/C=C/C(=O)N(CC)c1ccccc1C`, the Potency entry in [1], in [2] and in assay [5] was “inactive” each time. Also, the result in assay [3] and in assay [4] was inactive.

Regarding `CC(=O)O[C@]1(C(C)=O)CC[C@H]2[C@@H]3C=C(C)C4=CC(=O)CC[C@]4(C)[C@H]3CC[C@@]21C`, the Potency result in assay [1], in [2] and in [5] was “inactive” each time.

For the molecule `CC(C)[C@@H]1CC[C@@H](C)CC1=O`, the Potency result in assay [1], in assay [2] and in assay [5] was “inactive” throughout.

Regarding `C=C[C@@]1(C)CC(=O)[C@]2(O)[C@@]3(C)[C@@H](O)CCC(C)(C)[C@@H]3[C@H](O)[C@H](OC(C)=O)[C@@]2(C)O1`, the Potency is 9.77 µM (active) in [1]; 9.77 µM (active) and 8.41 µM (active) in assay [2]; 1.74 µM (active) in assay [6]. Moreover, in assay [3], the result was inactive. Further, the Potency result in assay [5] is “inactive”.

Consider `Cc1ccc(C(C)(C)C)c(O)c1`, for which the Potency entry in assay [1], in [2], in assay [6] and in assay [5] was “inactive” in each case. The outcome in assay [7], in [3] and in assay [4] was inactive.

On to `CCCCCCOCCOCCO`, for which the Potency result in assay [1], in assay [8], in assay [2], in [6] and in [5] was “inactive” throughout. Further, the outcome in [7] was inactive.

With `CC1(C)NC(=O)N(c2ccc([N+](=O)[O-])c(C(F)(F)F)c2)C1=O`, the Potency entry in assay [1], in [2] and in assay [5] was “inactive” throughout. Moreover, the outcome in assay [7] and in assay [3] was inactive.

Take `CN1CCOCC1`: the Potency entry in [1], in [2], in assay [6] and in assay [5] was “inactive” each time. The result in [3] was inactive.

For the molecule `O=C(CCCN1CCC(O)(c2ccc(Cl)cc2)CC1)c1ccc(F)cc1`, the Potency is 30.9 µM (active) and 21.1 µM (active) in [1]; 30.9 µM (active) and inactive in assay [2]. In addition, the molecule was called inactive in assay [7]. Further, the Potency entry in assay [5] was “inactive”.

`O=C(O)CCCC(=O)O`: the Potency entry in [1], in assay [2] and in assay [5] was “inactive” each time. The call in assay [9] was inactive.

For `CCC/C=C/C=O`, the Potency result in assay [1], in assay [2] and in assay [5] was “inactive” in each case.

For `COc1ccc2nc(N)sc2c1`, the Potency result in assay [1], in assay [2] and in assay [5] was “inactive” throughout. In addition, the molecule was classed as inactive in assay [3].

On to `CNC[C@H](O)c1ccc(O)c(O)c1`, for which the Potency result in assay [1] and in assay [5] was “inactive” throughout. For the same molecule, the result in [3] and in assay [4] was inactive.

On to `CC[C@]12CCCN3CCc4c(n(c5ccccc45)[C@@](O)(C(=O)OC)C1)[C@@H]32`, for which the Potency result in [1], in assay [2], in assay [6] and in assay [5] was “inactive” each time. Further, the molecule was called inactive in assay [3].

Consider `FC(F)(F)C(Cl)Br` (stereo not drawn), for which the Potency entry in [1], in [2] and in [5] was “inactive” in each case. Besides, the molecule was classed as inactive in assay [9].

In the case of `C=C1C[C@H]2[C@@H]3C=C(C)C4=CC(=O)CC[C@]4(C)[C@H]3CC[C@]2(C)[C@@]1(OC(C)=O)C(C)=O`, the Potency entry in assay [1], in [2] and in [5] was “inactive” throughout.

Turning to `CCCOCCO`, the Potency result in [1], in assay [8], in [2], in assay [6] and in assay [5] was “inactive” each time. For the same molecule, the result in assay [7], in [3] and in assay [4] was inactive.

Take `Nc1ccc2c(O)cc(S(=O)(=O)O)cc2c1`: the Potency result in assay [1], in assay [2] and in assay [5] was “inactive” throughout. In addition, the call in assay [9] was inactive.

Turning to `Oc1ccc(C(c2ccc(O)cc2)C(Cl)(Cl)Cl)cc1`, the Potency in assay [1] was 38.9 µM (active). Further, the Potency result in [6] is “inactive”. The call in assay [3] was inactive.

As for `NCCS(=O)(=O)O`, the Potency entry in assay [1], in [2], in assay [6] and in [5] was “inactive” throughout. The result in assay [3] and in [4] was inactive.

For `O=[Se](O)O`, the Potency result in [1], in [2] and in [5] was “inactive” each time. Also, the result in assay [9] was inactive.

`CCc1cccc2c3c([nH]c12)C(CC)(CC(=O)O)OCC3` (stereo not drawn): the Potency entry in assay [1], in assay [2] and in assay [5] was “inactive” in each case. Moreover, the outcome in [7] and in assay [3] was inactive.

As for `CN(C)CCCN1c2ccccc2Sc2ccc(Cl)cc21`, the Potency is 13.8 µM (active) and 18.8 µM (active) in assay [1]; 21.9 µM (active) and 26.6 µM (active) in assay [2]; 43.6 µM (active) and 26.6 µM (active) in assay [6]; 21.9 µM (active) in [5]. In addition, in assay [7], the outcome was inactive.

For the molecule `CN(Cc1cnc2nc(N)nc(N)c2n1)c1ccc(C(=O)N[C@@H](CCC(=O)O)C(=O)O)cc1`, in [7], the outcome was inactive. In addition, in assay [5], the Potency is 30.9 nM (active) and 188 nM (active).

With `Clc1ccc(Sc2cc(Cl)c(Cl)cc2Cl)cc1`, the Potency result in assay [1], in assay [2], in [6] and in [5] was “inactive” in each case. For the same molecule, the result in assay [3] was inactive.

`C=CC(C)(O)CCC=C(C)C` (stereo not drawn): the Potency entry in assay [1], in assay [2] and in assay [5] was “inactive” each time. The molecule was called inactive in assay [7], in assay [3] and in assay [4].

`OC[C@@H](O)[C@@H](O[C@@H]1O[C@H](CO)[C@H](O)[C@H](O)[C@H]1O)[C@H](O)[C@@H](O)CO`: the Potency result in assay [1], in [2] and in [5] was “inactive” each time. For the same molecule, in [3], the molecule was called inactive.

As for `Cc1ccc(/C(=C\CN2CCCC2)c2ccccn2)cc1`, the molecule was called inactive in assay [9], in assay [3] and in assay [4]. Further, the Potency entry in assay [2], in [6] and in [5] was “inactive” in each case.

On to `C=CCNCC=C`, for which the Potency result in [1], in assay [2] and in [5] was “inactive” in each case. In addition, the molecule was classed as inactive in assay [7] and in assay [3].

Take `COCCOCCOCCO`: the Potency entry in assay [1], in assay [2], in assay [6] and in [5] was “inactive” throughout. Moreover, the molecule was called inactive in assay [3].

With `OC[C@H]1O[C@@H]2O[C@H]3[C@H](O)[C@@H](O)[C@@H](O[C@H]4[C@H](O)[C@@H](O)[C@@H](O[C@H]5[C@H](O)[C@@H](O)[C@@H](O[C@H]6[C@H](O)[C@@H](O)[C@@H](O[C@H]7[C@H](O)[C@@H](O)[C@@H](O[C@H]1[C@H](O)[C@H]2O)O[C@@H]7CO)O[C@@H]6CO)O[C@@H]5CO)O[C@@H]4CO)O[C@@H]3CO`, the Potency entry in [1], in assay [2], in assay [6] and in assay [5] was “inactive” throughout. In assay [3], the molecule was classed as inactive.

For `NC[C@H](O)c1ccc(O)c(O)c1`, the Potency entry in assay [1], in assay [2], in assay [6] and in assay [5] was “inactive” throughout.

With `CCC(=O)O[C@H]1[C@H](O[C@@H]2[C@@H](C)[C@H](O[C@H]3C[C@@](C)(OC)[C@@H](O)[C@H](C)O3)[C@@H](C)C(=O)O[C@H](CC)[C@@](C)(O)[C@H](O)[C@@H](C)C(=O)[C@H](C)C[C@@]2(C)O)O[C@H](C)C[C@@H]1N(C)C`, the Potency in [1] is 23 µM (active) and inactive; in [2] it was 32.5 µM (active) and inactive; in [6] it was 32.5 µM (active) and inactive; in assay [5] it was 36.4 µM (active) and inactive. Moreover, the molecule was called inactive in assay [3].

For the molecule `CN(C)C`, the Potency entry in assay [1], in assay [2], in assay [6] and in assay [5] was “inactive” throughout. Moreover, the result in [3] was inactive.

Turning to `Nc1ccc(O)c(N)c1`, the Potency entry in [1], in [2], in [6] and in assay [5] was “inactive” in each case. Besides, the molecule was classed as inactive in [3].

For the molecule `O=C1CCc2ccccc2O1`, the Potency result in assay [1], in assay [2] and in assay [5] was “inactive” in each case. For the same molecule, the call in [9] and in assay [3] was inactive.

In the case of `CC/C(=C(/CC)c1ccc(O)cc1)c1ccc(O)cc1`, the Potency was 34.4 µM (active) in [1] and 24.3 µM (active) in assay [5]. Also, the molecule was called inactive in assay [7], in assay [3] and in assay [4]. Besides, the Potency result in assay [6] is “inactive”.
